# Assay results published in PubChem BioAssay (Tox21).
# Records with an inconclusive call do not appear. Values without a mark were called inactive. Calls of active or inactive are those of the source. Calls follow the shape of the dose curve; as a rule, active = well fitted inhibition curve with a large enough effect in the repeat runs; inconclusive = weak or mixed curves, or effect the other way; inactive = no such curve, though single readings can be large or run the other way.
# Molecular target: Nuclear receptor ROR-gamma (Homo sapiens) (UniProt P51449)
# Assay: qHTS assay to identify small molecule antagonists of the retinoid-related orphan receptor gamma (ROR-gamma) signaling pathway (AID 1159521; also: nearly all actives have a fitted effect of over 50% in size; as to activity change, negative = inhibition: top concentration of the series differs between compounds)
# Details: Tet-on RORgamma CHO cells, RORE-luciferase, 16 h; series mostly up to 92.4 µM; activity change, negative = inhibition: at the top concentration
# Text: U.S. Tox21 Program National Center for Advancing Translational Sciences [NCATS] NIH Chemical Genomics Center [NCGC] U.S. Environmental Protection Agency [EPA] National Institutes of Environmental Health Sciences [NIEHS] National Toxicology Program [NTP] U.S. Food and Drug Administration [FDA] Tox21 Assay Overview: Nuclear steroid hormone receptors are involved in many biological processes including inflammatory responses, cell proliferation, and apoptosis. Environmental factors or compounds disrupting these nuclear receptor pathways and gene expression may promote susceptibility to immunotoxicants and autoimmune diseases. One important group of these expression factors are the retinoid-related orphan receptors. To assess compounds that may interfere with the retinoid-related orphan receptor gamma (ROR-gamma) transcription factor, a cell-based luciferase assay was used. The CHO cell-based assay utilizes a TET-inducible ROR expression factor and ROR response element-LUC reporter gene. Reporter gene activity was induced using Doxycycline Hyclate and measured after 16 hr incubation. Tet-on ROR gamma CHO cells were used to screen against the Tox21 10K compound library for ROR gamma antagonists by quantification of decreased reporter gene activity in terms of decreased luminescence.
# Tox21 Assay Protocol Summary: Tet-on ROR gamma CHO cells were dispensed at 1,000 cells in 4 uL of culture medium per well into white wall/solid bottom 1536-well plates using a Multidrop Combi (Thermo Scientific, Waltham, MA) dispenser. Following incubation at 37 C and 5% CO2 for 4 hr, 23 nL of compounds dissolved in DMSO, positive controls or DMSO only were transferred by a Pintool station (Kalypsys, San Diego, CA) and after 2 hr incubation at 37 C, one ul of 1 uM (final concentration) of Doxycycline Hyclate was added to all the wells by using a Flying Reagent Dispenser (FRD) (Aurora Discovery, San Diego, CA). After 16 hr incubation at 37 C and 5% CO2, 5 uL of ONE-Glo reagent (Promega Corporation, Madison, WI) was added to each assay plate using FRD. After 30 min incubation at room temperature, luminescence was quantified on a ViewLux plate reader (Perkin Elmer, Waltham, MA).
# % is scaled to controls: 0 for no effect and ±100 for the full control effect; potency is read from the fitted curve at half-maximal effect.
Compound,"activity change, negative = inhibition",Potency
CNCCC(Oc1ccccc1OC)c1ccccc1 (stereo not given),-0.581% [at 42.5 µM],–
O=C1N(c2ccccc2)c2ccccc2C1(Cc1ccncc1)Cc1ccncc1,-4.18% [at 42.5 µM],–
O=C(O)CN(CCN(CC(=O)O)CC(=O)O)CCN(CC(=O)O)CC(=O)O,-6.39% [at 19 µM],–
NC(Cc1ccc(F)cc1)C(=O)O (stereo not given),-13.5% [at 8.39 µM],–
C[C@]12CCC(=O)C=C1CC[C@@H]1[C@@H]2CC[C@@]2(C)[C@H]1CC[C@]2(O)C(=O)CO,-10.1% [at 42.5 µM],–
CCCCCOc1ccc(C2SC(=O)NC2=O)cc1OCC (stereo not given),11.8% [at 42.5 µM],–
CC(C)C(=O)OCC(C)(C)C(O)C(C)C (stereo not given),16.7%,–
CC(C)C[C@H](NC(=O)OCC1c2ccccc2-c2ccccc21)C(=O)O,15%,–
CCOC(=O)COc1ccc2c(c1)CC(NCC(O)c1cccc(Cl)c1)CC2 (stereo not given),-1.38%,–
Cc1ccc([N+](=O)[O-])c(N)c1,-5.44%,–
CCCCCCCCCCCCOCCOS(=O)(=O)O,-17.1%,–
CCOc1ccccc1N,–,54.1 µM (active)
O=C(CC(=O)C(F)(F)F)c1ccccc1,4.35%,–
Cc1cccc(C)c1NC(=O)CN1CCCCCC1,32% [at 42.5 µM],–
CCCCCCCCOC(=O)CCCCCCCCC(=O)OCCCCCCCC,8.53%,–
CCCN(CCC)C(=O)C(CCC(=O)O)NC(=O)c1ccccc1 (stereo not given),-1.68% [at 42.5 µM],–
CC1(C)O[C@@H]2C[C@H]3[C@@H]4CCC5=CC(=O)CC[C@]5(C)[C@@]4(F)[C@@H](O)C[C@]3(C)[C@]2(C(=O)CCl)O1,–,13.3 µM (active)
CC(C)(C)c1ccc(OC(=O)c2ccccc2O)cc1,75.1%,–
CCCCCCCOC(=O)CCC,6.7%,–
CCC(=O)O[C@]1(C(=O)SCF)[C@H](C)C[C@H]2[C@@H]3C[C@H](F)C4=CC(=O)C=C[C@]4(C)[C@@]3(F)[C@@H](O)C[C@@]21C,-8.18% [at 42.5 µM],–

Compound,"activity change, negative = inhibition",Potency
CC(Oc1c(Cl)cccc1Cl)C1=NCCN1 (stereo not given),10.4% [at 42.5 µM],–
C/C(=N\O)[C@@H](C)NCC(C)(C)CN[C@H](C)/C(C)=N/O,-11.2% [at 42.5 µM],–
CN(C)CC[C@@H](c1ccc(Cl)cc1)c1ccccn1,10% [at 42.5 µM],–
CC1CN(c2ccccc2)NC1=O (stereo not given),139%,–
CC1=C2[C@H](/C=C(\C)C(=O)O)CC[C@@H](C)[C@H]2CC1,-40%,–
ICCc1ccccc1,–,59.9 µM (active)
O=C1CCN(c2ccccc2)N1,13.7%,–
CCNCCO,2.54%,–
CC(C)O,–,65.6 µM (active)
COc1ccc2nc(NC(=O)Nc3ccccc3)sc2c1,110% [at 42.5 µM],–
ClC(Cl)Cl,–,48.2 µM (active)
O=Cc1ccc(O)c(O)c1O,-0.42% [at 42.5 µM],–
Nc1ccc(Oc2ccc(N)c(N)c2)cc1,83.9%,–
C=CC1CO1 (stereo not given),14.8%,–
Cc1ccccc1C(=O)Nc1ccc(C(=O)N2CCCC(O)c3cc(Cl)ccc32)c(C)c1 (stereo not given),-28.6% [at 42.5 µM],–
COc1ccc(Nc2ccc(OC)cc2)cc1,72.2%,–
C[C@]12C(=O)OC(=O)[C@H]1[C@H]1C=C[C@@H]2C1,36.8%,–
COC(=O)c1ccc2cc(C(=O)OC)ccc2c1,0.445% [at 19 µM],–
COc1ccc(S(=O)(=O)Nc2nnc(CC(C)C)s2)cc1,-9.96% [at 42.5 µM],–
CN1CCN(N)CC1,13% [at 42.5 µM],–
